High-throughput results from PubChem BioAssay.
This is a sample that favours compounds with a hit; in the whole collection about 2.6% have one here.
BRCA1 expr act – BRCA1 expression activation; Potency, µM (titrated, usually from 46.1 µM), most hits filed as activators; MCF7-BRCA1-FFLuc reporter, luminescence, 48 h; response scale: scaled: vehicle 0%, 10 µM genistein 100%; 1.1% of 380,000 active; further: nearly all actives have a fitted effect of over 80% in size
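Luminescence from a BRCA1-driven firefly luciferase in MCF7 cells was the read-out, taken 15 min after substrate addition following 48 h compound exposure at 37 °C. Data were normalized to a 10 microM genistein control and DMSO vehicle.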
GLP1R inv ag – GLP-1 receptor (human) inverse agonism | Potency, µM (titrated, usually from 38.3 µM), hits mostly inhibitors | HEK293 GLP-1R CRE-luciferase, luminescence, 24 h; GLP-1R form is constitutively active | 1.6% of 410,000 active | P43220; further: nearly all actives have a fitted effect of over 55% in size
Target sequence (P43220 whole entry, looked up): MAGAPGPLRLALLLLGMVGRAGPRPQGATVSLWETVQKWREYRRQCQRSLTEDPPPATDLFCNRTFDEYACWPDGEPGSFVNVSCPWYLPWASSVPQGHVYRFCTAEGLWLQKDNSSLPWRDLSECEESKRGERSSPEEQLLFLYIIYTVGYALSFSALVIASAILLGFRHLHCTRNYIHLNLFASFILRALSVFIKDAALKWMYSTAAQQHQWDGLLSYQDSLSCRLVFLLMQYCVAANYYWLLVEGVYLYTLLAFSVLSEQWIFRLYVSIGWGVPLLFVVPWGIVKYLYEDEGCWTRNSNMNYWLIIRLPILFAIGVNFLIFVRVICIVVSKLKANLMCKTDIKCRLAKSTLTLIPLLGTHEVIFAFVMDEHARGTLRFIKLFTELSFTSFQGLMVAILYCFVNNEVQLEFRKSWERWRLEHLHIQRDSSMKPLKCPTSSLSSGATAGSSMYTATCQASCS
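HEK293 cells stably co-expressing constitutively active GLP-1R and a cAMP-responsive luciferase reporter were seeded in DMEM with 10% Nu serum, given compounds after 12 h, and incubated 24 h at 37 deg C. Luminescence was then read.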
GLP1R cytotox – cytotoxicity in counter-screen for GLP-1R inverse agonists; HEK293 cAMP-luciferase reporter cells, luminescence, 24 h; Potency, µM (series often up to 38.3 µM), hits mostly inhibitors; 0.13% of 410,000 active;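 further: loss of luciferase light is scored as toxicity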
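Luminescence readout: signal drop marks cytotoxicity. Plated cells grew 12 h at 37 °C, 5% CO2, received 23 nL compound for 24 h, then got luciferase reagent, read after 12 min at RT.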
GLP-1R agonist – agonists of human GLP-1 receptor | P43220 | HEK293 GLP-1R CRE-luciferase, luminescence, 4-6 h; cells express a hypersensitive GLP-1R form | Potency, µM (doses to about 45.6 µM), most hits filed as activators | 0.007% of 380,000 active | AID 624172
Large screens that a line does not name were inactive. The call rests on the fitted dose curve; in most records, active means well fitted curve in the direction sought with a large enough effect; inconclusive means small, poorly fitted or top-dose-only effect, or another doubt; inactive means no such curve, though single readings can be large; an effect the other way counts as inactive or inconclusive.

COC(=O)C1CCN(C(c2ccccc2Cl)c2sc3nc(-c4ccco4)nn3c2O)CC1 (stereo not drawn)	none (no result: BRCA1 expr act, GLP-1R agonist)
COc1ccc2ccccc2c1/C=N/Nc1ccc(Cl)c(C(=O)O)c1	none
COc1ccccc1/C=C/C(=O)c1cc(Br)ccc1OC(=O)c1ccco1	GLP1R inv ag 5.01µM, GLP1R cytotox inconclusive
O=C(O)c1ccc2c(c1)C(=O)N(CCc1ccccc1)C2=O	none
COc1ccc(C2Nc3ccccc3C(=O)N2Cc2ccccc2)cc1COc1ccccc1F (stereo not drawn)	none (no result: GLP1R inv ag, GLP1R cytotox, GLP-1R agonist)
CN(c1ccccc1)c1ncnc2c1cnn2C	none (no result: BRCA1 expr act, GLP-1R agonist)
CCOc1c(C)cnc2c1c(=O)n(Cc1cccc(Cl)c1)c(=O)n2C	GLP1R inv ag 10µM
Cc1cc(O)c(/C=N/Nc2ccc(F)cc2)c(=O)o1	GLP1R inv ag 1.78µM, GLP1R cytotox inconclusive
Cc1ccc(C(=O)CSc2nsc(C)c2C#N)cc1	BRCA1 expr act 6.31µM
CC(C)SCCCCOc1ccc2ccccc2c1	BRCA1 expr act 8.9µM
CCOC(=O)c1c(C)[nH]c(C)c1S(=O)(=O)N1CCN(c2cccc(C(F)(F)F)c2)CC1	GLP1R inv ag 5.62µM, GLP1R cytotox inconclusive (no result: BRCA1 expr act, GLP-1R agonist)
C=C1C(=O)O[C@H]2C[C@]3(C)C([C@@H](OC(=O)/C(C)=C/C)[C@H]12)[C@](C)(O)CC[C@H]3O (stereo partly drawn)	none
Cc1cc(C(=O)CN2C(=O)C(=O)N(CC(C)C)C2=O)c(C)n1C1CC1	BRCA1 expr act 3.2µM
Cc1ccc(Oc2c(C=O)c3ccccc3n2C)cc1	GLP1R inv ag 5.01µM
COc1cc2nc(Cl)nc(NC3CCN(Cc4ccccc4)CC3)c2cc1OC	none (no result: GLP1R inv ag, GLP1R cytotox, GLP-1R agonist)
NC(=O)C1CCN(C(=O)CSc2nc3ccccc3[nH]2)CC1	none
O=C(Nc1ccc(C(=O)O)cc1)/C(=C\C=C\c1ccccc1)NC(=O)c1cccc(Br)c1	none
O=C(Nc1cccc2ccccc12)OC1C=CS(=O)(=O)C1 (stereo not drawn)	GLP1R inv ag 10µM
CCOc1ccccc1NC(=O)NCc1noc2ccc(C)cc12	GLP1R inv ag inconclusive (no result: BRCA1 expr act, GLP-1R agonist)
O=C(OCC(=O)N1CCCCC1)c1c[nH]c2ccccc12	BRCA1 expr act 6.3µM
Cc1ccc(C(C)NC(=S)NCc2ccc(F)cc2)cc1C (stereo not drawn)	GLP1R inv ag 8.91µM
Cn1c(=O)c2c(nc(Oc3ccccc3)n2Cc2c(Cl)cccc2Cl)n(C)c1=O	none
COC(=O)c1c(-c2ccc(F)cc2)csc1NC(=O)C1CCCO1 (stereo not drawn)	none
O=C(Cc1ccc(Cl)cc1)NO	none (no result: GLP1R inv ag, GLP1R cytotox, GLP-1R agonist)
Cn1cc(CN2CCC(n3nccc3NC(=O)c3ccccc3Cl)CC2)c2ccccc21	GLP1R inv ag inconclusive, GLP1R cytotox inconclusive
O=C(c1ccco1)N1CCN(Cc2ccccc2Br)CC1	BRCA1 expr act 16µM
CCOc1ccc(NCCC(O)c2ccc(F)cc2)cc1 (stereo not drawn)	none
CC1(Cc2ccccc2OC(F)(F)F)C(=O)Nc2cc(-c3ccccc3Cl)ccc21 (stereo not drawn)	GLP1R inv ag 5.62µM, GLP1R cytotox inconclusive
Clc1ccc(COn2nnc3ccccc32)c(Cl)c1	BRCA1 expr act 5.62µM, GLP1R inv ag inconclusive
O=C1C(Cc2ccccc2)NC(=S)N1Cc1ccccc1 (stereo not drawn)	GLP1R inv ag inconclusive
CCN(CC)CCNC(=O)c1ccc(NC(=O)c2cn(-c3ccc(F)cc3)nc2-c2cccc(OC)c2)cc1	GLP1R inv ag 8.9µM, GLP1R cytotox inconclusive
O=C(NCc1ccccc1Cl)c1nnc(Cc2cccc(F)c2)o1	none (no result: BRCA1 expr act, GLP-1R agonist)
CCOc1c(C)cnc2c1c(=O)n(Cc1ccc(Cl)cc1)c(=O)n2C	none
Cc1ccc(SCc2cn3cc(Cl)ccc3n2)cc1	BRCA1 expr act 10µM, GLP1R inv ag inconclusive
COc1ccc(C(=S)N2CCC(C(N)=O)CC2)cc1Br	none
Cc1cc(C)c(C)c(N=Nc2nc3ccccc3n2C)c1C	GLP1R inv ag 7.9µM, GLP1R cytotox inconclusive
Cc1cccc(NC(=O)CN2C(=O)c3cccc4cccc2c34)c1C	none
CCC(C(=O)Nc1ccc(C(=O)OC)cc1)n1nc(-c2ccc(C)cc2)c2c(c1=O)CCCC2 (stereo not drawn)	GLP1R inv ag 2.5µM (no result: GLP-1R agonist)
CCOC(=O)c1c(NC(NC(=O)C(C)C)C(Cl)(Cl)Cl)sc2c1CCC2 (stereo not drawn)	GLP1R inv ag 5.62µM
CC(Nc1nc(-c2ccc(F)cc2)cs1)c1nc2cc(C(F)(F)F)ccc2n1CCCO (stereo not drawn)	GLP1R inv ag 7.94µM
O=c1[nH]c2ccc(NCc3ccccc3F)cc2[nH]1	none (no result: BRCA1 expr act, GLP-1R agonist)
COc1ccc(NC(=S)NNC(=O)c2ccco2)c(OC)c1	none
O=C(N/N=C/c1ccccn1)NC12CC3CC(CC(C3)C1)C2	BRCA1 expr act 3.98µM
C/C(NC(=O)c1ccccc1)=C1/C(=O)CC2C1C2(C)C (stereo not drawn)	BRCA1 expr act 11.2µM, GLP1R inv ag inconclusive
O=c1[nH]c2ccccc2nc1Cc1ccccc1	none
CC(=O)Nc1ccc(NC(=O)Nc2cccc3ccccc23)cc1	none
COc1ccc2ccccc2c1/C=N/Nc1cccc(C(=O)O)c1	BRCA1 expr act 3.5µM
COc1ccccc1C(=O)Nc1ccnn1C1CCN(Cc2cn(C)c3ccccc23)CC1	GLP1R inv ag 11µM
CC(NCC(O)COC1CCC(C(C)(C)C)CC1)c1ccccc1 (stereo not drawn)	GLP1R inv ag 10µM, GLP1R cytotox inconclusive
O=C(Cn1cc(SCc2ccccc2)c2ccccc21)N1CCCCCC1	GLP1R inv ag inconclusive (no result: BRCA1 expr act, GLP-1R agonist)
C(=Nc1cccnc1)c1ccc2ccccc2n1	none (no result: GLP1R inv ag, GLP1R cytotox, GLP-1R agonist)
Cc1nnc(SCC(=O)NC(=O)Nc2ccc3c(c2)OCCO3)n1N	BRCA1 expr act 10µM
Cc1nn(C)c(C)c1CNC(=O)Nc1cccc(Cl)c1	BRCA1 expr act 3.98µM
O=C(Nc1ccccc1)/C(=C/c1cccnc1)NC(=O)c1ccccc1	none
CC(/C=N/NC(=O)c1cccnc1)=C\c1ccccc1	BRCA1 expr act 3.16µM
COc1ccc(S(=O)(=O)n2nc(-c3ccc(Cl)cc3)cc2N)cc1	GLP1R inv ag 10µM
Cn1c(CCNC(=O)c2ccco2)nc2cc(NC(=O)c3ccccc3)ccc21	BRCA1 expr act inconclusive
COc1ccc(Nc2nc3ccc(OC)cc3s2)cc1	BRCA1 expr act 7.94µM, GLP1R inv ag inconclusive
Cc1cccn2c(=O)cc(COc3ccc(NC(=O)C(C)C)cc3)nc12	none (no result: BRCA1 expr act, GLP-1R agonist)
CS(=O)(=O)c1ccc2nc(NC(=O)c3ccccc3Br)sc2c1	BRCA1 expr act inconclusive
C=CCn1c(Sc2ncc([N+](=O)[O-])s2)n[nH]c1=O	GLP1R inv ag inconclusive, GLP1R cytotox 8.91µM
COc1ccc(C)cc1NC(=O)Cn1c(=O)oc2cc(S(=O)(=O)N3CCCCCC3)ccc21	none (no result: BRCA1 expr act, GLP-1R agonist)
COc1ccc(NC(=O)CSC2=Nc3ccccc3C3=NC(CCC(=O)NCCc4ccccc4)C(=O)N23)c(OC)c1 (stereo not drawn)	none (no result: BRCA1 expr act, GLP-1R agonist)
Cc1ccc(N2C(=O)N(CC(=O)Nc3cc(Cl)ccc3C)C(=O)C2C)cc1 (stereo not drawn)	GLP1R inv ag 10µM
CC(=O)c1ccc(N2CCN(C(=O)Nc3ccc(Cl)cc3)CC2)cc1	none
